Source: PubChem BioAssay (NCATS)
Inconclusive results are not listed. Unmarked numbers belong to inactive results. Active and inactive are the calls of the source. The call rests on the fitted dose curve; in most records, active means well fitted cell-killing curve with a large enough effect; inconclusive means small, poorly fitted or top-dose-only effect; inactive means flat fitted curve, though single readings scatter.

Assay: qHTS of pediatric cancer cell lines to identify multiple opportunities for drug repurposing: Primary screen for RD cells (AID 1347104); further: nearly all actives have a fitted effect of over 55% in size
Settings: RD rhabdomyosarcoma viability, CellTiter-Glo luminescence, 48 h; series mostly up to 46 µM; activity change, negative = cytotoxic: at the top concentration
Excerpt: Drug repurposing or repositioning has been offered as a strategy for drug development in oncology programs. This approach has special potential for childhood cancers and other rare or orphan diseases, where the expected return on new drug development has been a disincentive to pharmaceuticals. […] In this project we exploit the poly-pharmacology of drugs to discover new indications via phenotypic screening of a panel of 19 well-characterized cell lines derived from solid tumors seen in children and adolescents. The goal is to identify approved drugs with previously unrecognized anticancer properties that has the potential to reveal new mechanisms and biological processes involved in carcinogenesis or drug resistance. We employed a titration-based paradigm (quantitative high-throughput screening or qHTS), where all compounds were tested at multiple concentrations for their effect on cell viability. Concentration-response curves (CRCs) were derived directly from the primary screen, and both potency and efficacy values were used to identify compounds with robust bioactivity profiles. We screened the NIH Chemical Genomics Center (NCGC) Pharmaceutical Collection (NPC) and Mechanism Interrogation Plate (MIPE) small molecule collections of approved and investigational compounds against these cell lines; and measured metabolically active cells after 48 hours of compound treatment as a proxy for cell viability. […] Assay Submitter: Nathalia J. Martinez, National Center for Advancing Translational Sciences, National Institutes of Health, Rockville, MD, USA; email: natalia.martinez@nih.gov Shen, M et al. Quantitative high-throughput phenotypic screening of pediatric cancer cell lines identifies multiple opportunities for drug repurposing. Oncotarget 2017 Dec 19;9(4):4758-4772. PMID 29435139.
The cells were obtained from University of North Carolina (UNC), Pediatric Preclinical Testing Program (PPT), and Coriell Institute (CI). qHTS cell viability assay: Cells were assayed in growth media at a density of 500-1,000 cells/well. Five microliters of cells were dispensed into 1,536-well, white, solid-bottom, TC-treated plates (Greiner Bio One) using a multidrop dispenser and incubated at 37 degrees C, 5% CO2, under a humidified atmosphere for 5 hours. Twenty-three nanoliters of compounds and controls (neutral control DMSO or positive control bortezomib at final concentration of 2.3 µM) were subsequently transferred by Kalypsys pintool. For primary screens, the MIPE collection was tested at 11-point dilutions (final concentrations range from 0.78 nM to 46 µM) and the NPC collection at 8-point dilutions (final concentrations range from 0.59 nM to 46 µM). Compounds tested in follow-up screens were assayed at 11-point dilutions. Cells were incubated for 48 hours, followed by addition of 3 µL of CellTiter-Glo (Promega). After a 15 min incubation at room temperature, samples were analyzed for luminescence intensity using a ViewLux High-throughput CCD imager equipped with clear filters.
For Oc1ccc(Cl)cc1, the “activity change, negative = cytotoxic” value was 10.1%. In the case of CCOC(=O)CC(SP(=S)(OC)OC)C(=O)OCC (stereo not given), the Potency is reported as “inactive”. With CC(C)C[C@H](CN)CC(=O)O the “activity change, negative = cytotoxic” value was -6.45%. With CCCN(CCC)C(=O)Cc1c(-c2ccc(Cl)cc2)nc2ccc(Cl)cn12 the “activity change, negative = cytotoxic” value was -35.1%. For CC(Cc1ccccc1)NCCn1cnc2c1c(=O)n(C)c(=O)n2C (stereo not given), the “activity change, negative = cytotoxic” value was -13.3% [at 92.7 µM]. For O=[N+]([O-])O[C@H]1CO[C@H]2[C@@H]1OC[C@H]2O[N+](=O)[O-], the “activity change, negative = cytotoxic” value was 9.15%. With C[C@]12CC[C@@H]3c4ccc(OC(=O)N(CCCl)CCCl)cc4CC[C@H]3[C@@H]1CC[C@@H]2OP(=O)(O)O the “activity change, negative = cytotoxic” value was 13%. With CN1C(=O)COc2c(C(=O)NC3CN4CCC3CC4)cc(Cl)cc21 (stereo not given) the Potency was “inactive”. In the case of O=C(O)CCCc1ccc(N(CCCl)CCCl)cc1, the Potency is reported as “inactive”. In the case of COc1cc(CCN)cc(OC)c1OC, the “activity change, negative = cytotoxic” value is reported as -8.97% [at 92.7 µM]. With CC(C)=CC1C(C(=O)OCN2C(=O)C3=C(CCCC3)C2=O)C1(C)C (stereo not given) the “activity change, negative = cytotoxic” value was -15.4%. For CN1CCC(O)(c2ccc(F)cc2)C(C(=O)c2ccc(F)cc2)C1 (stereo not given), the “activity change, negative = cytotoxic” value was -2.1%. With C[N+]1(CCF)[C@@H]2CC[C@H]1CC(OC(=O)C(O)(c1ccccc1)c1ccccc1)C2 (stereo not given in full) the “activity change, negative = cytotoxic” value was 12%. In the case of CCCOC(=O)c1cncn1C(C)c1ccccc1 (stereo not given), the “activity change, negative = cytotoxic” value is reported as 6.47%. For CC(C)c1cccc(C(C)C)c1O, the Potency was “inactive”. For C[C@]12CC[C@H]3[C@@H](CCC4=CC(=O)CC[C@@H]43)[C@@H]1CC[C@@H]2OC(=O)CCC1CCCCC1, the “activity change, negative = cytotoxic” value was 2.61%. In the case of CC1(C)C(C=C(Cl)Cl)C1C(=O)OC(C#N)c1cccc(Oc2ccccc2)c1 (stereo not given), the “activity change, negative = cytotoxic” value is reported as 6.97%. For O=C1OC(c2ccc(O)c(S(=O)(=O)O)c2)(c2ccc(O)c(S(=O)(=O)O)c2)c2c(Br)c(Br)c(Br)c(Br)c21, the “activity change, negative = cytotoxic” value was 10.1%. In the case of COc1ccc2c3c1O[C@H]1[C@H](O)CC[C@H]4[C@@H](C2)N(C)CC[C@@]341, the “activity change, negative = cytotoxic” value is reported as -3.36% [at 92.7 µM]. With COc1c2c(cc3c1OCO3)CCN(C)C2 the “activity change, negative = cytotoxic” value was -6.54%. For O=c1[nH]c2ccccc2n1C1CCNCC1, the “activity change, negative = cytotoxic” value was -1.22%. In the case of CCC1(CC)C(=O)C=CNC1=O, the “activity change, negative = cytotoxic” value is reported as 22.7%. With CCN(CCO)CCn1c(Cc2ccccc2)nc2c1c(=O)n(C)c(=O)n2C the “activity change, negative = cytotoxic” value was 9.76%. With Nc1ccccc1 the “activity change, negative = cytotoxic” value was 11.9%. With C[C@]12CC[C@@H]3c4ccc(OC(=O)N(CCCl)CCCl)cc4CC[C@H]3[C@@H]1CC[C@@H]2O the “activity change, negative = cytotoxic” value was 13.4%. In the case of Cc1ncsc1CCCl, the “activity change, negative = cytotoxic” value is reported as 12.9%. With CC(C)(N)Cc1ccccc1Cl the “activity change, negative = cytotoxic” value was 10.4%. For CC(C)(C)NCC(O)c1cc(Cl)c(N)c(C(F)(F)F)c1 (stereo not given), the “activity change, negative = cytotoxic” value was 2.75%. With CCC(CC)(CNC(=O)CCCO)c1cccc(OC)c1 the “activity change, negative = cytotoxic” value was 19.6%. For CC(C)NC(C)C, the “activity change, negative = cytotoxic” value was 13.4%. With O=C1c2ccccc2C(=O)C1C(=O)C(c1ccccc1)c1ccccc1 the “activity change, negative = cytotoxic” value was -28.7%. For C[C@H](N)C(=O)c1ccccc1, the “activity change, negative = cytotoxic” value was -14.7% [at 155 µM]. In the case of C#CC(O)(C=CCl)CC (stereo not given), the “activity change, negative = cytotoxic” value is reported as 11.9%. For COC1CC(=C(c2cccs2)c2cccs2)C[N+](C)(C)C1 (stereo not given), the “activity change, negative = cytotoxic” value was -9.64%. With CC(C)N(CCC(C(N)=O)(c1ccccc1)c1ccccn1)C(C)C (stereo not given) the “activity change, negative = cytotoxic” value was 1.29%. In the case of CC(C(=O)c1ccccc1)N(C)C (stereo not given), the “activity change, negative = cytotoxic” value is reported as 17.6%. With C[C@H]1[C@@H]2Cc3ccc(O)cc3[C@@]1(C)CCN2C the “activity change, negative = cytotoxic” value was -15.2% [at 231 µM]. With NC(=O)CS(=O)C(c1ccccc1)c1ccccc1 (stereo not given) the “activity change, negative = cytotoxic” value was 7.69%. In the case of CCC1(c2ccc(N)cc2)CCC(=O)NC1=O (stereo not given), the Potency is reported as “inactive”. For COC(=O)C(Cl)C(=O)OC, the “activity change, negative = cytotoxic” value was -0.679%.
